The target of the assay is T1, ETS1 (UniProt P14921).
T1 sequence: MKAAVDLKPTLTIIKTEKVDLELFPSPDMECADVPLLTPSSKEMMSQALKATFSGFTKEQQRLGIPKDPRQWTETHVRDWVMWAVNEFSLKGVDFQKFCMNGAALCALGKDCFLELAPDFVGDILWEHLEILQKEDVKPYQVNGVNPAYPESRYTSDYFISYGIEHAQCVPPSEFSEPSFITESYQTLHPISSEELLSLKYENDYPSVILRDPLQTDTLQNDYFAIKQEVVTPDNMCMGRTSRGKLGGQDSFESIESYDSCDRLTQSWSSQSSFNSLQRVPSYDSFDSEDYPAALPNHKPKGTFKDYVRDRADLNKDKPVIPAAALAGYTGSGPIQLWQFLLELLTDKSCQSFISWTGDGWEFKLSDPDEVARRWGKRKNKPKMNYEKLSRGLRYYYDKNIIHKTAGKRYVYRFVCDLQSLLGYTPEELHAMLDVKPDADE
Nature of the assay: TF binding intensity (PBM fluorescence), negative control probe (arbitrary fluorescence units); higher = stronger binding. The method, then:
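gcPBM negative-control 36-bp genomic probes lacking TF binding sites. Each was incubated with recombinant human ETS1 or RUNX1 alone and detected by antibody fluorescence. Values are medians over replicate spots (4 spots for the ETS1-RUNX1 arrays, 3 for the ETS1-ETS1 array). The probes sit in constant array flanks that are not printed.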
“GGCCCTGGGCCTGACCCATGAAATCATTTTTCCCTT (protein concentration 10 nM)” showed a TF binding intensity of 94.3.
“GTCAAAGGCTCTGCAGAGTCAAGTAGCCTCCCACTT (protein concentration 10 nM)” showed a TF binding intensity of 112.
The value for “CTTATTATTAATGGTCATTAGCCACAGTCACCACCA (protein concentration 10 nM)” was 137; that for “GTTTATTGCCCACAACATGTCAGGCACAGTGGGAAG (protein concentration 10 nM)” was 132; that for “ACACATCAAAATGTCTGTGGTTTTTATGAAAAATAG (protein concentration 1 nM)” was 510.
The result for “AGAAGCTTGGCTTGGTCTGCGCCTCCTCCCGTGCCT (protein concentration 10 nM)” reads 101.
The value for “GCAACACTCACTCAAACCACAGTAATCAAAAGGCAC (protein concentration 1 nM)” was 496.
“TACTGGGGAGTGAAAAGGACACATCTATCCTTATAT (protein concentration 10 nM)”: the TF binding intensity is 103.
On to “GCTATCTATTTTAATTAGCTAAGATTGCTATTAATA (protein concentration 10 nM)”, for which the TF binding intensity turned out to be 106.
The result for “GGCATCTACCTCCCAGGAGCAAGCGGGAGACAGCCC (protein concentration 10 nM)” reads 134; that for “GACCACAGGGACCCATGCCAGTCAGATAAAAATAAC (protein concentration 10 nM)”, 141.
The value for “TGACCATTTGAGGTTTGTGGTTATGCATATAAAATG (protein concentration 1 nM)” was 577; that for “TCCTGTAAGGACATTTTGTGCCTTCTCCCATGATGA (protein concentration 10 nM)” was 97.8.
The result for “TTAATTAAGCGGTTTATATCAAGAAAAAGGCATTTC (protein concentration 10 nM)” reads 115; that for “GTGAATTCAAAACAACCCACAGTTTTAATTCTCTGT (protein concentration 1 nM)”, 452.
As to “GAAAGAGGCACATGGTGCCTCACAGCCTCCTCCCAG (protein concentration 10 nM)”, the TF binding intensity came out at 128.
The result for “TAAATCAAAAGATGACCAAGCTGGAGAGAAAAGTGA (protein concentration 10 nM)” reads 129; that for “AAAACAAACAAACCAAACAACACAACAGAAGTTTTC (protein concentration 10 nM)”, 150; that for “GCCTTGCCTTGGTCATGTTTGACTCTGCCTTCAACT (protein concentration 10 nM)”, 146.
The value for “ATTTCTTGAGAAATCTGTGGTTATTATTTAACTCTT (protein concentration 1 nM)” was 461.
The value for “ACTCTAGTTTGTGATTTTTAAAACGTTTGAAAGCCA (protein concentration 10 nM)” was 124.
Sequence “AAAAAAATAGCTTTAACCACAAAAACTCCTTGAAAA (protein concentration 1 nM)” came in with a TF binding intensity of 514.
The result for “TTTAAAAAATCTACTCTGTCCCTTAAAAGGCCGTTT (protein concentration 10 nM)” reads 107; that for “TTTCAGAGGGAAAAGAATTTTGCCGTTCGCGTTCGA (protein concentration 10 nM)”, 113.
The result for “TTATAGCATCTATTTATGTAAATCATATCTCCTTTT (protein concentration 10 nM)” reads 101; that for “AAGTTAATGAGATATTGTGGTTGTTTGTGTTTGGTT (protein concentration 1 nM)”, 477.
The value for “CGCCAGGGGGAGCAACAGAAATCCACACCAGGGAAG (protein concentration 10 nM)” was 173.
For the sequence “AACGTCTACATTTGCTATTGTAAAACTTTTCAAGGC (protein concentration 10 nM)”, the TF binding intensity amounted to 125.
The result for “TCCTCTGGTCTCTAAACCACAGCCTCCACCAGCAAC (protein concentration 1 nM)” reads 442; that for “GATGTGGCCTATAGGGATCCTTCACTTAGGCATGAG (protein concentration 10 nM)”, 121.
The result for “GACATTTCGAGTAAGTGCGGTATACCAGTTAAAAAT (protein concentration 1 nM)” reads 479; that for “GCAAAGCGGGCGAGTGGCCTGGAGAGAGGGAGCAGC (protein concentration 10 nM)”, 150; that for “CAACCTAACTATAATGCAAATAGGGATTCTTTTTCT (protein concentration 10 nM)”, 88.5.
The value for “TCCTCACGAATCTCTCTACTTCTGTTCTTGCCCATC (protein concentration 10 nM)” was 135; that for “CAGAGGGGGCCTCTGGGGCAGCGGTGCTGGGAGCGG (protein concentration 10 nM)” was 109.
On to “AGTATGAGTTTGAATACACAGAACCTTTCTCATTCT (protein concentration 10 nM)”, for which the TF binding intensity was 106.
In the case of “CATTAGTAAACCCTTACCACACCCAAACAACAAAAG (protein concentration 1 nM)”, the TF binding intensity came to 541.
The value for “ACGACTCTTCCCAAGCAGCGGGAGGATCTAGGCCCA (protein concentration 10 nM)” was 102.
The result for “AGCAGATCATTTGAGCCTGGGAGGCGCACATGGCAG (protein concentration 10 nM)” reads 116; that for “CCATCGATGAAAAGGCTGCTATCTCTCGCTGATGGG (protein concentration 10 nM)”, 139.

The values are drawn from the supplement of paper PMC10681739.
